# Data published in PubChem BioAssay AID1662 (Broad Institute, 2009).
# Among all 300,000 compounds or so, about 4,000 (1.3%) were called active. The list comes from a sample in which actives are over-represented; it also holds similar structures and randomly drawn compounds. A number with no mark means an inactive call.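 The calls were made as follows: active = mean replicate score, as percent of positive control median, at least 50; inconclusive = mean below 50 but one replicate at or above 50; inactive = mean and every replicate below 50.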
# Experiment: S. pyogenes SKKanGAS growth inhibitors in kanamycin, primary screen, streptokinase expression inhibitor project, SKKanGAS strain, BacTiter-Glo luminescence (AID 1662);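 also: strain carries kanamycin resistance gene driven by streptokinase promoter and grows in 40 µg/ml kanamycin; loss of luminescence reflects streptokinase promoter inhibition or plain growth inhibition; 0% = median of DMSO wells and 100% = positive control at its reference dose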
# Conditions: 6 h, at 7.5 µM, hits give high values
row,SMILES,inhibition
1,O=C(O)CCN(Cc1ccccc1)S(=O)(=O)c1c(Cl)cccc1Cl,8.43%
2,COc1ccccc1CCNC(=O)c1c(C)nn(CC(C)C)c1Cl,-0.777%
3,COc1ccc(-n2cnnc2SCC(=O)Nc2cccc([N+](=O)[O-])c2)cc1,-8.4%
4,CCOC(=O)c1ccc(NC(=O)c2nc[nH]c2C(=O)NCc2ccccc2)cc1,18.8%
5,COc1ccc(Cc2nc(-c3ccccn3)no2)cc1OC,29.5%
6,O=C(Nc1cccc(C(F)(F)F)c1)c1ccc(N2CCNCC2)c([N+](=O)[O-])c1,-0.102%
7,Cc1ccc(-c2nn(-c3ccccc3)cc2/C=N/NC(=O)c2ccc3c(c2)OCO3)cc1,11.9%
8,O=C(NC(=S)Nc1ccc(NC(=O)c2cccs2)cc1)c1ccc([N+](=O)[O-])cc1,6.3%
9,O=C(O)c1cccc(N=NN2CCCCCC2)c1,5.53%
10,O=C(NC1CCCCC1)c1cc([N+](=O)[O-])ccc1N1CCOCC1,3.56%
11,O=C1c2ccccc2C(=O)C1c1ccccc1F,0.629%
12,Cc1ccc(C(=O)N/N=C\c2cc(Br)c(Br)o2)cn1,6.13%
13,CC1(C)C=C2[C@H]3CC[C@@H]4[C@@]5(C)CCC(=O)C(C)(C)[C@@H]5CC[C@@]4(C)[C@]3(C)CC[C@@]2(C(=O)O)CC1,96.7% (active)
14,C=CCNc1nc(N)c([N+](=O)[O-])c(NC2CCCCC2)n1,6.03%
15,CCCCCCn1c(SCC(=O)c2ccccc2)nc2c1c(=O)[nH]c(=O)n2C,73.3% (active)
16,CCCCCCCCCCCCN1C(=O)CSC1c1cccnc1 (stereo unspecified),49.9% (active)
17,COc1ccc(C(=O)NC2CC2)cc1OC1CCN(Cc2cnn(C)c2)CC1,7.48%
18,COc1nc(NC2CCCCC2)nc(N2CCCCCC2)n1,75.9% (active)
19,Cc1ccccc1N1CCN(C2CCCN(C(=O)c3ocnc3C)C2)CC1 (stereo unspecified),-0.706%

row,SMILES,inhibition
1,Cc1cccc(NC(=S)NCCN(C2CCCCC2)C2CCCC2)c1,-5.79%
2,CC(C)C(=O)Nc1cccc(NC(=S)NC(=O)C(c2ccccc2)c2ccccc2)c1,22.1%
3,O=C(CCc1nnc2ccc(NCc3ccco3)nn12)Nc1cc(F)ccc1F,-0.213%
4,COC(=O)CNS(=O)(=O)c1ccc(Cc2ccc(S(=O)(=O)NCC(=O)OC)cc2)cc1,0.851%
5,NC(=O)Cn1cc(/C=N\NS(=O)(=O)c2ccccc2)c2ccccc21,-0.681%
6,O=C(COC(=O)c1ccccc1)Nc1ccccc1Sc1ccccc1,58.2% (active)
7,O=C(Nc1ncc([N+](=O)[O-])s1)C1COc2ccccc2O1 (stereo unspecified),-8.31%
8,Nc1nc(NC(=O)/C=C/c2ccccc2)nn1-c1ccccc1,-11.5%
9,O=C(O)c1ccccc1NC(=S)NC(NC(=O)c1ccccc1[N+](=O)[O-])C(Cl)(Cl)Cl (stereo unspecified),-2.95%
10,CCOc1cc(-c2cc(-c3ccc(NC(C)=O)cc3)nc(N)c2C#N)ccc1O,83.8% (active)
11,CC1CCN(C(NC(=O)c2ccco2)C(=O)c2ccccc2)CC1 (stereo unspecified),-2.13%
12,Cc1nnc(SCC2=C(C(=O)O)N3C(=O)C(NC(=O)Cn4nc(C)c(Cl)c4C)C3SC2)s1 (stereo unspecified),88.3% (active)
13,COC(=O)c1ccc(NC(=O)C23CC4CC(C2)CC(n2cnc(Cl)n2)(C4)C3)cc1,-3.03%
14,CCc1cc(=O)oc2c(C)c(OCC(=O)N3CC[C@@]4(O)CCCC[C@H]4C3)ccc12,-5.4%
15,O=C(NCc1ccccc1)C(c1ccco1)N(C(=O)c1csnn1)c1ccccc1F (stereo unspecified),1.53%
16,Cc1cc(NC(=O)CSc2nc3cc(Cl)ccc3c(=O)n2Cc2ccco2)no1,1.74%
17,COC(=O)c1cc(OC)ccc1-c1ccc(OC)cc1,11%
18,Cc1ccc(C2Nc3cccc4cccc(c34)N2)cc1,9.05%
19,CCCOc1ccc(C2NC(=O)NC(c3ccccc3)=C2C(C)=O)cc1OCC (stereo unspecified),-8.73%

row,SMILES,inhibition
1,Cc1ccc(-c2noc(CNC(=O)c3ccoc3C)n2)cc1,0.278%
2,O=C(CN1C(=O)/C(=C/c2ccccc2F)Sc2ccccc21)NCc1cccnc1,-8.35%
3,CC(C)=CCc1c(O)c(CC=C(C)C)c2occ(-c3ccc(O)cc3)c(=O)c2c1O,105% (active)
4,O=C(N/N=C/c1ccc([N+](=O)[O-])o1)c1cn(-c2ccccc2)nc1-c1ccc(F)cc1,85.5% (active)
5,O=C(CSc1ccc(-c2ccccn2)nn1)Nc1ccccc1,-3.36%
6,Cc1ccc(C)c(N2CCN(C(=O)CCCCn3c(=O)[nH]c4ccccc4c3=O)CC2)c1,10.5%
7,CC1CCCN(S(=O)(=O)c2ccc(C(=O)Nc3nnc(-c4ccncc4)o3)cc2)C1 (stereo unspecified),20.4%
8,CN(CC(=O)Nc1c(Cl)cccc1Cl)C(=O)CNC(=O)C1CCCCC1,-1.53%
9,COc1cc2c(cc1NC(=O)COC(=O)/C=C/c1ccccc1)oc1ccccc12,-12.9%
10,Cc1ccc(NS(=O)(=O)c2ccc(C)c(NC(=O)COc3ccc4ccccc4c3)c2)c(C)c1,29.6%
11,C/C(=N\Nc1cccc(C(=O)O)c1)c1ccc2c(c1)Nc1ccccc1S2,0.801%
12,COc1ccc(S(=O)(=O)N2CCOCC2)cc1C(=O)Nc1nc2ccccc2s1,1.7%
13,CCOc1ccc(CN(C)C(=O)c2ccc(=O)[nH]c2)cc1,1.34%
14,Clc1ccc(C2=CSC3=Nc4cccc5cccc(c45)N23)cc1,58.7% (active)
15,O=C(c1ccccc1)N1N=C(c2ccccc2O)CC1c1ccc(Br)cc1 (stereo unspecified),18.1%
16,COC(C/C=C/C(=O)[C@@H](C)OCc1ccccc1)OC,-2.55%
17,COc1ccc2sc(N(CCCN(C)C)C(=O)c3ccc(S(=O)(=O)N(C)C4CCCCC4)cc3)nc2c1,-0.457%
18,O=C(Nc1ccc(S(=O)(=O)Nc2ncccn2)cc1)C12CC3CC(CC(C3)C1)C2,7.21%
